In PubChem BioAssay AID1159580 (chemical genetic matrix, 2015):
Several values for one entry are separate records, joined by “and”; a condition that tells them apart may be missing. Identical values can stand only once. Among all 5,500 compounds or so, about 2,000 (36%) were called active. About 18% were inconclusive and are not listed. Some of the results follow. A number with no mark means an inactive call. Cut-off read from the data, not from the text of the source: active = normalized growth mostly below about 0.91 (no sharp cut-off); inconclusive = no clear call, values can overlap the other calls; inactive = mostly above about 0.92.

Assay: chemical genetic growth profiling, strain panel (AID 1159580);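 note: tested at 20 µM; growth read once vehicle control cultures reached saturation at 30 °C; 1 = growth at the plate median or of vehicle wells; lower values mean less growth of the strain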
Details: S. cerevisiae deletion strains, growth OD

## C#C[C@]1(O)CCC2C3CCc4cc(O)ccc4C3CC[C@@]21C (some centres not stated)
Locus YAL013W, strain DEP1, hits give low values
  normalized growth: 1
Locus YAL021C, strain ccr4, hits give low values
  normalized growth: 1.06
Locus YAL026C, strain drs2, hits give low values
  normalized growth: 0.951
Locus YAL030W, strain snc1, hits give low values
  normalized growth: 1.02
Locus YBL061C, strain skt5, hits give low values
  normalized growth: 0.998
Locus YBR009C, strain hhf1, hits give low values
  normalized growth: 0.894 (active)
Locus YBR021W, strain FUR4, hits give low values
  normalized growth: 0.94
Locus YBR023C, strain chs3, hits give low values
  normalized growth: 0.996
Locus YBR171W, strain sec66, hits give low values
  normalized growth: 1.02
Locus YBR229C, strain ROT2, hits give low values
  normalized growth: 1.02
Locus YBR231C, strain swc5, hits give low values
  normalized growth: 1
Locus YBR279W, strain paf1, hits give low values
  normalized growth: 1
Locus YCL011C, strain gbp2, hits give low values
  normalized growth: 1.01
Locus YCL016C, strain dcc1, hits give low values
  normalized growth: 0.988
Locus YCL029C, strain bik1, hits give low values
  normalized growth: 0.942
Locus YCL061C, strain MRC1, hits give low values
  normalized growth: 0.968
Locus YCL069W, strain vba3, hits give low values
  normalized growth: 1.02
Locus YCR088W, strain abp1, hits give low values
  normalized growth: 1.02
Locus YDL005C, strain med2, hits give low values
  normalized growth: 1.04
Locus YDL035C, strain GPR1, hits give low values
  normalized growth: 0.853 (active)
Locus YDL040C, strain nat1, hits give low values
  normalized growth: 1.03
Locus YDL074C, strain BRE1, hits give low values
  normalized growth: 0.833
Locus YDL101C, strain DUN1, hits give low values
  normalized growth: 0.989
Locus YDL185W, strain tfp1, hits give low values
  normalized growth: 1.02
Locus YDL192W, strain arf1, hits give low values
  normalized growth: 1.01
Locus YDR001C, strain nth1, hits give low values
  normalized growth: 1.04
Locus YDR069C, strain doa4, hits give low values
  normalized growth: 0.991
Locus YDR101C, strain arx1, hits give low values
  normalized growth: 0.956
Locus YDR137W, strain rgp1, hits give low values
  normalized growth: 0.738 (active)
Locus YDR159W, strain sac3, hits give low values
  normalized growth: 0.908
Locus YDR162C, strain NBP2, hits give low values
  normalized growth: 0.843
Locus YDR195W, strain ref2
  normalized growth: 1.25 [resistant] (active)
Locus YDR297W, strain sur2, hits give low values
  normalized growth: 1.01
Locus YDR318W, strain mcm21, hits give low values
  normalized growth: 0.945
Locus YDR334W, strain swr1, hits give low values
  normalized growth: 1.05
Locus YDR335W, strain msn5, hits give low values
  normalized growth: 0.959
Locus YDR388W, hits give low values
  normalized growth: 1.02
Locus YDR392W, strain spt3, hits give low values
  normalized growth: 0.617 (active)
Locus YDR502C, strain sam2, hits give low values
  normalized growth: 0.93
Locus YEL003W, strain gim4, hits give low values
  normalized growth: 0.938
Locus YEL037C, strain rad23, hits give low values
  normalized growth: 1.02
Locus YEL061C, strain CIN8 (second series), hits give low values
  normalized growth: 1.03
Locus YEL061C, strain CIN8, hits give low values
  normalized growth: 1.04
Locus YER015W, strain faa2, hits give low values
  normalized growth: 1.01
Locus YER016W, strain bim1, hits give low values
  normalized growth: 0.934
Locus YER110C, hits give low values
  normalized growth: 1.03
Locus YER111C, strain swi4, hits give low values
  normalized growth: 1.06
Locus YER155C, strain BEM2 (second series), hits give low values
  normalized growth: 1.07
Locus YER155C, strain BEM2, hits give low values
  normalized growth: 1.06
Locus YER167W, strain BCK2, hits give low values
  normalized growth: 1
Locus YFR010W, strain ubp6, hits give low values
  normalized growth: 1.01
Locus YGL078C, strain dbp3, hits give low values
  normalized growth: 0.904 (active)
Locus YGL086W, strain mad1, hits give low values
  normalized growth: 0.951
Locus YGL167C, strain pmr1, hits give low values
  normalized growth: 1.02
Locus YGL173C, strain kem1, hits give low values
  normalized growth: 0.904
Locus YGL227W, strain vid30, hits give low values
  normalized growth: 1.05
Locus YGL240W, strain doc1, hits give low values
  normalized growth: 0.918
Locus YGL248W, strain PDE1, hits give low values
  normalized growth: 0.952
Locus YGL253W, strain hxk2, hits give low values
  normalized growth: 0.963
Locus YGR078C, strain PAC10, hits give low values
  normalized growth: 0.877
Locus YGR135W, strain pre9, hits give low values
  normalized growth: 0.949
Locus YGR252W, strain gcn5, hits give low values
  normalized growth: 0.653 (active)
Locus YHR013C, strain ard1, hits give low values
  normalized growth: 1.17 [resistant] (active)
Locus YHR027C, strain rpn1, hits give low values
  normalized growth: 0.981
Locus YHR030C, strain SLT2, hits give low values
  normalized growth: 1.02 and 0.96
Locus YHR079C, strain IRE1 (second series), hits give low values
  normalized growth: 0.979
Locus YHR079C, strain IRE1, hits give low values
  normalized growth: 0.968
Locus YHR094C, strain hxt1, hits give low values
  normalized growth: 1.03
Locus YHR129C, strain ARP1, hits give low values
  normalized growth: 0.993
Locus YHR142W, strain chs7, hits give low values
  normalized growth: 0.946
Locus YHR200W, strain rpn10, hits give low values
  normalized growth: 1.01
Locus YIL066C, strain RNR3, hits give low values
  normalized growth: 0.913
Locus YIL073C, strain SPO22, hits give low values
  normalized growth: 1.01
Locus YIL125W, strain kgd1, hits give low values
  normalized growth: 1
Locus YIR030C, strain dcg1, hits give low values
  normalized growth: 0.999
Locus YJL092W, strain hpr5, hits give low values
  normalized growth: 1.02
Locus YJL095W, strain BCK1 (second series), hits give low values
  normalized growth: 1
Locus YJL095W, strain BCK1, hits give low values
  normalized growth: 0.861 and 1
Locus YJL115W, strain asf1, hits give low values
  normalized growth: 1.05
Locus YJL129C, strain trk1, hits give low values
  normalized growth: 0.946
Locus YJL134W, strain LCB3, hits give low values
  normalized growth: 1.03
Locus YJL154C, strain vps35, hits give low values
  normalized growth: 1.05
Locus YJL164C, strain tpk1, hits give low values
  normalized growth: 0.952
Locus YJL166W, strain qcr8, hits give low values
  normalized growth: 0.973
Locus YJL168C, strain set2, hits give low values
  normalized growth: 1.02
Locus YJL187C, strain SWE1 (second series), hits give low values
  normalized growth: 0.931
Locus YJL187C, strain SWE1, hits give low values
  normalized growth: 1.02
